Assay results from PubChem BioAssay (NCI).
Values joined by “and” are separate entries in the source; they are usually repeats but may differ in a detail not shown here. Equal entries are not always repeated. This is part of a sample that, as a whole, favours compounds with a hit. Of some 83,000 tested, about 20% had one in any assay.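 Each cell line was grown in a 96-well plate and treated with one concentration of compound for 48 hours. Values below 10 were considered active.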 A number with no mark means an inactive call. Active and inactive are the calls of the source.

tested on: MDA-MB-468 breast; assay: NCI-60 one-dose screen, 48 h (100 = growth as untreated, 0 = no growth, -100 = all killed); conditions: 10 µM unless noted

Compound	growth
Cn1cc(-c2nonc2-c2c[nH]c3ccc(F)cc23)c2cccnc21	-7.39% (active)
COc1cc(NCCN(CC(C)C)C2CCCC2)c2ncccc2c1	-13.9% (active)
CCN1CCC(CCOC)(CN2c3ccccc3Sc3ccc(Cl)cc32)C1 (stereo not given)	16.9%
O=c1ccc(-c2nc(N3CCOCC3)c3ccccc3n2)c[nH]1	95.8%
CC1(C)NCCC[C@]2(C)[C@H]3CC[C@@H]4[C@H]5[C@H](C(=O)/C=C/c6ccco6)CC[C@]5(CO)CC[C@@]4(C)[C@]3(C)CC[C@@H]12	87.9%
Oc1ccc(O)c(-c2ccccc2)c1	33.2%
O=C(C(=O)N1CCCC1)c1cn(CCCn2cc(C(=O)C(=O)N3CCCC3)c3cc(Br)ccc32)c2ccc(Br)cc12	70.4%
Oc1cc(O)c(Br)cc1Br	101%
Nc1nc(N)c2c(n1)NC(c1sc(Cl)nc1Cl)CC(c1ccccc1)=N2 (stereo not given)	-2.14% (active)
CCN(CC)CCN1CC(=O)Nc2cc(Cl)ccc21	98.7%
COc1ccc(-c2nc3ccc(-c4nc5ccc(N6CCN(c7ccccc7)CC6)cc5[nH]4)cc3[nH]2)cc1OC	-46.1% (active)
O=c1c2c(c3ccccc3n1-c1ccccc1)NC(=S)NC2c1ccc(Cl)cc1 (stereo not given)	115%
COc1ccc2cc(-c3nn(-c4ccc(C(=O)O)cc4)cc3CO)ccc2c1	109%
O=C(Nc1cccc(-n2cc(-c3ccncc3)c(-c3ccc(O)c(Cl)c3)n2)c1)Nc1ccc(Cl)c(Cl)c1	27.3%
O=S(=O)(NCCNc1nccc(-c2c(-c3cccc(O)c3)nc3sccn23)n1)c1ccc(F)cc1	64.8%
Cc1cn(C(=O)/C(Cl)=C(/Cl)C(=O)O)c2ccccc12	108%
COc1ccc(C2=NN(C(C)=O)C(c3c(C)nn(-c4ccccc4)c3N3CCOCC3)C2)cc1 (stereo not given)	92.6%
Cc1c2cc[nH]c(=O)c2c(C)c2c1[nH]c1ccc(OC(=O)c3ccccc3)cc12	12.6%
COc1cc(Cn2cc3c(c2)-c2onc(CN4CCOCC4)c2CC3)cc(OC)c1OC	81.5%
Cc1ccc(-c2nc(/C=N/Nc3cc(C)nc4ccc(Br)cc34)c(C)o2)cc1	-89% (active)

Compound	growth
N#Cc1cccc(-c2ccc3c(c2)NC(=O)/C3=C\c2ccc[nH]2)c1	-20.1% (active)
O=C1NC(=O)c2c(CCCSc3nc4ccccc4c(=O)n3CCc3ccccc3)cccc21	112%
Nc1[nH][nH]c(=O)c1N=Nc1ccccc1	105% and 98.5%
C=C1C(=O)O[C@H]2[C@H]1CC/C(COC(=O)n1ccnc1C)=C\CC[C@@]1(C)O[C@@H]21	76.4%
C=C1C(=O)O[C@H]2[C@H]1CC/C(COC(=O)n1ccnc1)=C\CC[C@@]1(C)O[C@@H]21	79.7%
CC(=O)c1c(C)[nH]c(-c2nc3ccc(N4CCN(C)CC4)cc3[nH]2)c1-c1ccc2c(c1)OCCO2	12.6%
CCNC(=O)c1[nH]cc(-c2ccc(OC)cc2)c1-c1cc(OC)cc(OC)c1	76.2%
COc1ccc(-c2ccc(-c3ccc(C(=N)N)cn3)s2)cc1OC	92.6%
CCNC(=O)C1CCCN1C(=O)C(CCCN=C(N)N)NC(=O)C(CC(C)C)NC(=O)C(CC(C)C)NC(=O)C(Cc1ccc(O)cc1)NC(=O)C(CO)NC(=O)C(Cc1c[nH]c2ccccc12)NC(=O)C(Cc1cnc[nH]1)NC(=O)C1CCC(=O)N1 (stereo not given)	87.4%
CCCCCCCOc1cccc(/C=C2/C(=O)N=C3SCCCN32)c1	56.8%
O=c1[nH]c2cc(Cl)ccc2n1C1CCN(c2ccc3nnc(Cl)n3n2)CC1	85.3%
COc1cc2cc3c(nc2cc1OC)CCN3Cc1ccc(NC(=O)Nc2ccc(F)cc2F)cc1	45.6%
CC1=NC2=Nn3c(c4cnn(-c5ccccc5)c4n/c3=N\N)NN2C(c2ccccc2)=C1	73.9%
COC(=O)c1c2c(c(C)[n+]([O-])c1C)C(=O)C=C(NCc1ccc(Br)cc1)C2=O	-60.1% (active)
O=C1/C(=C/c2c[nH]c(=O)[nH]c2=O)SC(=S)N1Cc1ccccc1	109%
C=C1C(=O)O[C@H]2[C@H]1CC/C(COC(=O)NCCc1ccc(OC)cc1)=C\CC[C@@]1(C)O[C@@H]21	-2.57% (active)
CCc1ccc(-c2ccc(-n3nc(C)c4c(N)nc(Cc5ccccc5)nc43)cc2)cc1	38.9%
COc1cnc2c(c1)C(=O)c1c-2n(CCCN2CCNCC2)c(=O)c2cc(Cl)ccc12	65.8%
NCCNc1ccc2cc(-c3nc4ccccc4[nH]3)c(=O)oc2c1	94.9%
CCCOCC(O)CNCCN (stereo not given)	106%
